According to the supplement of paper PMC3334620:
Over roughly 33,000 sequences, “E-score (-0.5 to 0.5)” has its median near -8e-05; the highest 2% begin near 0.23. What follows is part of a selection rich in the highest values, with near analogues and random picks from the rest.

biological target: T1, Nrg2 (UniProt P38082); experiment: PBM E-score (8-mer binding enrichment) (E-score (-0.5 to 0.5)); higher = stronger / more preferred TF binding; conditions: protein concentration: 100 nM; construct: GST-full length
T1 sequence: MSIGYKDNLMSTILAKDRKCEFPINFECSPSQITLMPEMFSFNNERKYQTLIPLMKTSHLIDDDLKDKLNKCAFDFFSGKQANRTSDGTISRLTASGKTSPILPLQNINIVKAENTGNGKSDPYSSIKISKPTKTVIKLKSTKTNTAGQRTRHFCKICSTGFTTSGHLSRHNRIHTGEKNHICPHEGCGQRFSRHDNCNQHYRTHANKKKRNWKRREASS
How it was run: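 PURExpress in vitro transcription/translation supplied GST-tagged yeast transcription factors, either full-length or DNA-binding domain. Applied at about 100-200 nM to universal all-10-mer Agilent arrays double-stranded by primer extension, the bound protein was detected with fluorescent anti-GST. E-scores, modified Wilcoxon-Mann-Whitney statistics, were given by the Universal PBM Analysis Suite to ungapped eight-base words pooled with their reverse complements after masliner normalisation.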

Row | Sequence | PBM E-score
1 | AGCAAGGG | 0.261
2 | ACCATCTC | 0.0848
3 | CATCTTAC | -0.00815
4 | CCCGCGGG | 0.278
5 | CAACTCGA | 0.0207
6 | GAGGGACC | 0.0355
7 | ACAGTTTA | -0.0808
8 | GTCCAGTA | -0.0597
9 | ATCGCGAG | 0.175
10 | GCTCGAGC | 0.24
11 | CTATTCGC | 0.0444
12 | AATCCCTC | -0.0866
13 | CAGGGGTA | 0.166
14 | CTAGTTGA | 0.128
15 | CGAGGAAA | 0.0442
16 | ATTAGTGC | 0.23
17 | GGTCTACA | -0.0592
18 | GCTCCAAA | -0.202
19 | GGACCCGA | 0.0929
20 | AAGGCCTC | -0.0691
21 | AGACATTC | -0.0988
22 | AATTTATA | 0.201
23 | CAGGGCCC | 0.42
24 | CGCAAAGA | 0.111
25 | ACAACGGA | 0.242

Row | Sequence | PBM E-score
26 | GCGCGGTA | 0.271
27 | AATTCGCG | 0.202
28 | ACCTCGAG | 0.281
29 | ACCGCGCC | 0.00956
30 | CGAAAACA | 0.0723
31 | TGTGAACA | -0.0105
32 | CGGCGCGA | 0.121
33 | GTAAATAC | -0.0746
34 | ACTATTCG | 0.193
35 | CGCCCTGA | 0.167
36 | GCGCACGC | -0.0951
37 | ACAACCAG | 0.101
38 | ATATCCGA | 0.235
39 | AGAATCAA | 0.103
40 | ATTAGTTA | 0.268
41 | ATCGAGCA | 0.0824
42 | CCTTGGAC | -0.165
43 | CCGAACAA | 0.0547
44 | AATAATAT | 0.283
45 | AAGGTAGG | 0.00624
46 | ATACATGC | -0.0508
47 | GATACAAA | 0.18
48 | AATGAAGG | 0.0439
49 | ACAATACG | 0.0515
50 | AATATAGT | 0.206

Row | Sequence | PBM E-score
51 | CGAAAAGA | 0.199
52 | TATCGGAA | 0.0162
53 | CTCTAGCC | -0.283
54 | GGCTAGCC | -0.297
55 | ATCCCTTA | 0.0558
56 | AACTATCG | 0.0118
57 | ACCGCGCT | 0.0712
58 | ATCTCAAC | 0.158
59 | CGCATATC | 0.293
60 | GTTAACAA | 0.254
61 | CTAAATTA | 0.127
62 | TCCCCTCA | 0.235
63 | CAAACTCC | 0.0622
64 | CAGATCAG | 0.194
65 | CGGGCTAG | -0.0659
66 | ATATTATC | 0.0409
67 | CGAGCTCA | 0.108
68 | ATAAATAA | 0.237
69 | CATTTATC | 0.0481
70 | AACGAAAC | 0.117
71 | CTTCGGAC | 0.0444
72 | AAGACCCG | 0.0509
73 | ATTATCGC | 0.254
74 | CGATTATA | 0.138
75 | CATGGTCA | 0.236

Row | Sequence | PBM E-score
76 | CTTATTAA | 0.196
77 | AGATTTGG | -0.144
78 | CGGGTCGC | -0.0689
79 | ATATCTCA | 0.238
80 | AATCAGGG | 0.0765
81 | ACTTTAAG | 0.243
82 | CAGGGCCA | -0.0826
83 | CTAACCCA | -0.00624
84 | CGCGCGCA | 0.296
85 | CGGAGGCA | -0.134
86 | ACGCGACC | -0.0575
87 | AAAACTTA | 0.0488
88 | AATTTCGA | 0.0453
89 | CAGGGTAC | 0.235
90 | GAATTTGC | 0.172
91 | GGATAGCA | 0.0845
92 | GGGTTTAC | -0.0342
93 | AGCTATCC | -0.208
94 | GGAACGCA | 0.0954
95 | ATTGCAGC | 0.0702
96 | AGTATAAA | 0.194
97 | ATTGTTTG | 0.18
98 | GTTAGTTA | 0.0784
99 | AGGGACCC | 0.337
100 | TATGAGCA | -0.127

Row | Sequence | PBM E-score
101 | ATTTGTTC | 0.272
102 | GAGGGTCC | 0.282
103 | CACCTGTC | 0.0208
104 | GCGGCCCA | -0.0651
105 | CCGCGCCC | -0.0342
106 | AGCAATAT | 0.0474
107 | CCCATGAC | -0.0865
108 | CTGGCCGA | -0.163
109 | TAGATACA | 0.0563
110 | CAGAGGGG | -0.314
111 | ACCCTTGA | 0.242
112 | AGCAGCCA | 0.0226
113 | CTTTCCAA | -0.0143
114 | GTTTACGA | -0.00773
115 | AAATTGGC | -0.012
116 | CAAGAACA | 0.007
117 | AGTATGAA | 0.254
118 | CAGGGGCG | 0.252
119 | GCCGGATA | 0.0712
120 | AATCCCTA | 0.154
121 | ACTAGCAT | -0.0422
122 | TTAACTAA | 0.249
123 | AAAGTTGC | 0.0327
124 | AGTCGACC | -0.0853
125 | TCCCAAAA | 0.0584

Row | Sequence | PBM E-score
126 | TGAACGCA | 0.0815
127 | AAGGACTC | -0.0561
128 | AAGGAAAC | -0.128
129 | GAAGGGAC | 0.159
130 | GGCGTCGA | 0.148
131 | AATAGTTC | 0.0571
132 | GCTCGAGA | -0.131
133 | GCAAAACC | 0.0964
134 | ATGTCCGA | -0.0732
135 | CAAGTTTC | -0.00709
136 | CGCCGCTC | 0.0612
137 | GCCTGGTA | 0.0618
138 | ATACAGGG | 0.274
139 | CAGCAACA | 0.159
140 | AGCTTTAG | -0.105
141 | CCGCCAAC | -0.126
142 | ATCTCGCG | 0.282
143 | TAAATGAA | 0.0819
144 | ATGAATGC | 0.13
145 | AGACGTCA | -0.0442
146 | GACATTGC | -0.0455
147 | AGGAACAC | 0.131
148 | GCCGCCAC | -0.231
149 | AATTGAGA | 0.0993
150 | AAGATCCC | 0.132

Row | Sequence | PBM E-score
151 | GGGCTGCA | 0.0573
152 | CTGTATTA | 0.147
153 | GCCCCAGC | 0.0519
154 | GACTCGGA | -0.226
155 | GATAAGAA | 0.0876
156 | AGCGCACT | -0.0126
157 | CCGGAGCC | -0.189
158 | ACAGTAGA | 0.138
159 | CCCTGTGA | 0.059
160 | CAGGGATA | 0.286
161 | ATATTATA | 0.0282
162 | AGTAGGTC | -0.219
163 | CATCTTAA | 0.251
164 | ACGTCAGC | 0.129
165 | GTCCCTCA | 0.0343
166 | ATAAGAAA | 0.101
167 | ATAGATCG | 0.0393
168 | ATTTACTA | 0.0988
169 | ACCCTGAA | 0.319
170 | AAGCTGAG | -0.00374
171 | AAATGCGC | 0.272
172 | GTCGGAAA | 0.234
